This is a sample that favours compounds with a hit; in the whole collection about 17% have one here.
TGFb SMAD3 inh = inhibitors of TGF-b signaling; hit rate 1.2% among 410,000; Potency, µM (titrated, usually from 46.1 µM), for the others: at the highest dose activity, negative = inhibition, most hits filed as inhibitors; AID 588855; HepG2 CAGA-GFP TGF-b/SMAD3 reporter, GFP fluorescence, 18 h; TGF-beta stimulated, 500 pg/mL final; also: % is scaled to controls: 0 for no effect and ±100 for the full control effect; nearly all actives have a fitted effect of over 65% in size
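Using HEPG2 CAGA-GFP reporter cells at 1000 cells/well, we pinned test compounds, stimulated with recombinant TGF-beta (500 pg/mL final) and measured total well GFP after 18 h.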
ATXN2 expr inh = reduces ATXN2 reporter expression in HEK-293 cells. Potency, µM (doses to about 57 µM), for inactives: at the highest dose activity change, negative = inhibition, most hits filed as inhibitors. HEK-293 ATXN2-luciferase reporter, luminescence, 24 h. AID 1745845. hit rate 0.72% among 360,000; also: % is scaled to controls: 0 for no effect and ±100 for the full control effect; nearly all actives have a fitted effect of over 55% in size
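qHTS (up to 57 uM final) was run with 24 h compound exposure of reporter cells at 37 °C. Each well was multiplexed: SteadyGlo luminescence measured ATXN2-luciferase expression after a fluorogenic Gly-Phe-AFC viability readout (25 uM final).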
DT40 TDP1 CPT = growth inhibition of DT40 Tdp1-/-;hTDP1 cells with camptothecin (screen for TDP1 inhibitors); chicken DT40 Tdp1-/-;hTDP1 cells + 20 nM CPT, ATP luminescence, 48 h; Potency, µM (titrated, usually from 46.2 µM), for inactives: at the top dose activity change, negative = growth inhibition, actives largely listed as inhibitors; hit rate 12% among 420,000; also: % is scaled to controls: 0 for no effect and ±100 for the full control effect; nearly all actives have a fitted effect of over 55% in size
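Chicken DT40 Tdp1-/- cells stably complemented with human TDP1 were seeded at 400 cells/well in medium containing 20 nM camptothecin, exposed to pin-transferred compounds, and grown at 37 °C for at least 48 hr. Viability was read as ATP luminescence.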
DT40 TDP1 no CPT = qHTS for Inhibitors of human tyrosyl-DNA phosphodiesterase 1 (TDP1): qHTS in cells in absence of CPT; DT40 Tdp1-/- hTDP1 cells, no CPT, ATP luminescence, 48 h; hit rate 15% among 420,000; AID 686978, 2013; Potency, µM (highest dose often 46.2 µM), for the others: top-dose activity change, negative = growth inhibition, hits mostly inhibitors; also: % is scaled to controls: 0 for no effect and ±100 for the full control effect; nearly all actives have a fitted effect of over 55% in size
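Readout: luminescence from CellTiter-Glo after 30 min in the dark at RT. Cells: DT40 Tdp1-/- with stable hTDP1, 400/well. Exposure: compounds alone, ≥48 hr, 37 °C.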
ATXN viability = viability counter-screen for ATXN expression inhibitors. S2 cells (HEK-293 line with an ATXN2-luciferase reporter) viability, CellTiter-Fluor protease fluorescence, 24 h. Potency, µM (highest dose often 56.7 µM), actives largely listed as cytotoxic. hit rate 0.49% among 400,000. AID 651635; also: nearly all actives have a fitted effect of over 40% in size
HepG2 tox = counter-screen for TGF-b inhibitors: cytotoxicity in HepG2 cells; HepG2 CAGA-GFP viability, ATP luminescence, 18 h; Potency, µM (top dose mostly 46.1 µM), for inactives: at the highest dose activity change, negative = cytotoxicity, hits mostly cytotoxic; hit rate 0.76% among 410,000
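HepG2 CAGA-GFP cells (1000/well, DMEM with 1% FBS) received compound, then TGF-beta at 500 pg/mL final, and were incubated 18 hours at 37 degrees C. Viability was read by CellTiter-Glo luminescence. Media-only wells were set as complete cell-killing and DMSO as no toxicity.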
* = called active by the depositor; i = inactive; ? = inconclusive; nt = no result given; [ ] = remark or other dose. Calls follow the shape of the dose curve; as a rule, active = well fitted curve in the direction sought with a large enough effect; inconclusive = small, poorly fitted or top-dose-only effect, or another doubt; inactive = no such curve, though single readings can be large; an effect the other way counts as inactive or inconclusive. Potency is read from the fitted curve at half-maximal effect.

SMILES	TGFb SMAD3 inh	ATXN2 expr inh	DT40 TDP1 CPT	DT40 TDP1 no CPT	ATXN viability	HepG2 tox
CCOc1ccc(-c2nc(CN(Cc3ccccc3)C[C@@H]3CCC(=O)N3)c(C)o2)cc1	?	?	?	20.6µM*	i	-30.4%
COCc1nnc(NC(=O)c2ccc(S(=O)(=O)N3CCCc4ccccc43)cc2)o1	-0.9%	-16.8%[11.3 µM]	23.1µM*	?	i	-19.7%
CC(=O)c1ccc(N2CCN(C(=O)c3cn(C)c(=O)c4c3c3ccccc3n4C)CC2)cc1	11.9%	37.4%	?	23.1µM*	i	-26.3%
O=c1c2ccccc2c(C=Nc2ccc(Cl)cn2)c(O)n1-c1cc(Cl)ccc1N1CCOCC1	0.1%	-5.6%	?	1.46µM*	i	8.6%
CCOc1ccc(CCNC(=O)c2ccc(CS(=O)Cc3ccc(Cl)cc3)o2)cc1OCC (stereo unspecified)	4.0%	-17.7%	?	14.6µM*	i	-0.2%
CCOc1ccccc1CNC(=O)CCCn1ncn2c(cc3occc32)c1=O	?	-3.0%	?	?	i	-28.8%
CC(C)(C)OC(=O)N1CCC(C(=O)Nc2cccc(C(=O)NCc3ccccc3)c2)CC1	1.0%	0.0%	23.1µM*	20.6µM*	?	0.7%
COc1ccc(N=C(c2ccccc2)c2c(C)[nH]n(-c3ccccc3)c2=O)c(OC)c1	-24.9%	-8.8%	?	18.4µM*	i	10.4%
CCOC(=O)Cc1csc(NC(=S)NC(=O)c2cc(OC)c(OC)c(OC)c2)n1	-1.8%	nt	?	11.6µM*	i	0.3%
CC(/C=C/c1ccc(N(C)C)cc1)=N/N=C1/NC(=O)CC(C(=O)Nc2ccc(Cl)cc2)S1 (stereo unspecified)	10µM*	25.9%	-28.1%	-22.7%	?	-38.3%
COCCC(=O)N1CCC(Oc2ccc(C(=O)N3C[C@H]4CC[C@H]3C4)cc2)CC1	26.9%	2.7%	12.9%	-16.2%	?	2.9%
CCOc1cc2c(C#N)c(N(CC)CC)nc(N)c2c(N)n1	?	10.2%	?	16.4µM*	?	-3.7%
COc1cccc(CNC(=O)c2c(OC)cc(=O)n3c2CCN(C(=O)C2CC=CCC2)CC3)c1 (stereo unspecified)	nt	nt	-9.5%	-12.8%	i	nt
O=c1c2ccccc2nc(CSc2nnnn2-c2ccccc2)n1-c1ccccc1Cl	-21.0%	0.0%	?	?	?	3.7%
CN1CCc2c(sc(/N=C/c3c[nH]c4ccccc34)c2C(N)=O)C1	21.1%	-6.4%	-103.4%	16.4µM*	i	-32.5%
CCCN1CCc2c(sc3nc(SC)n(-c4ccccc4)c(=O)c23)C1	-17.9%	-7.0%	6.51µM*	5.8µM*	i	-10.3%
O=C(N/N=C/c1sc(N2CCOCC2)nc1-c1ccccc1)c1ccccc1F	-30.8%	-8.1%	?	?	i	-6.5%
C/C(=N/NC(=O)c1cnccn1)c1ccncc1	16.7%	-12.2%[11.3 µM]	11.0%	-11.6%	i	10.8%
O=C(COc1ccccc1C(=O)Nc1ccccc1)Nc1ccc(-c2ccccc2)cc1	0.9%	nt	?	11.2µM*	nt	3.9%
CCC(C)(C)n1nnnc1C(c1ccc2ncccc2c1)N1CCCCCC1 (stereo unspecified)	-4.7%	-15.1%	11.2µM*	?	i	-13.4%
O=C(CCN1C(=O)COc2ccccc21)NCCCN1CCN(c2ccccc2F)CC1	?	-7.8%	18.4µM*	?	i	-9.2%
CC(NC(=O)C1CCOCC1)c1nnc2n1CCN(Cc1ccc3ccccc3c1)CC2 (stereo unspecified)	nt	nt	14.9%[9.04 µM]	-15.6%	i	nt
Cc1ccc(S(=O)(=O)Cn2nnnc2CN(Cc2ccco2)CC2CCCO2)cc1 (stereo unspecified)	12.7%	2.6%	-13.0%	-6.9%	i	-4.0%
CCc1ccc(CNC(=O)CCS(=O)(=O)Cc2ccccc2F)cc1	-8.3%	-1.5%	10.6%	?	i	-20.3%
O=C(O)c1cc(-c2ccccc2)nn1CC1CC(c2cccc([N+](=O)[O-])c2)=NO1 (stereo unspecified)	20.6%	2.4%	-3.5%	-2.7%	i	-7.9%
SMILES	TGFb SMAD3 inh	ATXN2 expr inh	DT40 TDP1 CPT	DT40 TDP1 no CPT	ATXN viability	HepG2 tox
CCOc1ccc(N(CC(=O)NCc2ccccc2)C(=O)Cn2nnc(-c3ccc(C)o3)n2)cc1	7.6%	-13.9%	-6.4%	-20.0%	?	-0.9%
Cc1ccc(C)c(NC(=O)CSc2c3c(nc4ccc(Cl)cc24)CCCC3)c1	0.5%	nt	20.6µM*	20.6µM*	nt	0.0%
Cc1noc(/C=C/c2ccco2)c1S(=O)(=O)N1CCC(C(=O)N2CCc3ccccc3C2)CC1	-16.0%	-22.7%	20.6µM*	18.4µM*	i	-22.7%
O=C1NC(=S)/C(=C\c2ccc(-c3ccccc3Cl)o2)S1	?	-30.0%	23.1µM*	13µM*	?	-24.4%
C=CCc1cccc(/C=N/NC(=O)CNc2ccccc2OC)c1O	12.6µM*	?	?	20.6µM*	i	-24.1%
COC(=O)c1ccccc1NC(=O)C1CC(=O)N(c2ccc(C)c(C)c2)C1 (stereo unspecified)	-5.8%	2.7%	8.1%	-23.6%	i	-22.2%
CCc1ccccc1NC(=O)Cn1ncc2c(C)n(Cc3ccccc3F)c(C)c2c1=O	-2.9%	nt	?	?	nt	-5.6%
CN1CCc2c(sc3c2C(=O)NC(c2ccco2)N3)C1 (stereo unspecified)	-1.7%	15.4%	-15.7%	-2.0%	i	1.4%
O=C(NCc1cccnc1)[C@@H]1CC=C[C@@H]2CCN(Cc3ccc(Cl)c(Cl)c3)C(=O)[C@@H]21	11.2µM*	-13.3%	?	?	i	-4.9%
CN(CC(=O)Nc1ccc(F)cc1)C(=O)c1cccc(S(=O)(=O)N2CCN(c3ccccc3)CC2)c1	?	-24.3%	16.4µM*	20.6µM*	i	0.0%
CC[C@H](C)[C@@H](CNC)NC[C@@H](Cc1ccc(O)cc1)NCC(C)(C)C	2.7%	-6.7%	?	-29.4%	i	-3.0%
O=C(NCCCn1ccnc1)c1cc(-c2cccs2)on1	-23.6%	10.5%	4.61µM*	4.61µM*	i	-24.6%

From PubChem
